Compound activity from PubChem BioAssay.
Sampled rows, rich in hits. Any-hit rate of the full collection: about 1.6%.
PREPL inhibitor – PREPL enzyme inhibitors, primary screen, biochemical, fluorescence polarization | 320,000 compounds, 0.68% hits | AID 2751, 2010 | inhibition, % at 5.96 µM | Prolyl endopeptidase-like (Homo sapiens), Q4J6C6 | recombinant PREPL, fluorescence polarization activity-based probe; in the data active means inhibition above about 43%;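 further: 0% = enzyme with DMSO and 100% = wells lacking enzyme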
GASC-1 inh – inhibitors of GASC-1 histone demethylase, primary screen, biochemical, fluorescence, DELFIA europium; inhibition, % at 2.35 µM; 330,000 compounds, 0.069% hits; Lysine-specific demethylase 4C (Homo sapiens), Q9H3R0; GST-JMJD2C(1-420) H3K9me3 demethylation;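 active means more than half of a compound's replicate wells show inhibition beyond 50%, single wells judged on their own value; inconclusive means some, but no more than half, of replicates pass 50% inhibition; inactive means no replicate passes 50% inhibition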;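 further: signal counts dimethyl H3K9 product captured on neutravidin plate; 0% = median of DMSO wells and 100% = 0.3 times that DMSO median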
GRK2 aptamer HTS – compounds blocking aptamer binding on GRK2 – biochemical, human GRK2, bead flow cytometry, HTS, primary screen; FAM-aptamer displacement from GRK2; inhibition of aptamer binding, % at 10 µM; 330,000 compounds, 0.59% hits;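 active means inhibition of aptamer binding above 40%, roughly 3 SD of noise, on plates passing a quality check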;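 further: median bead fluorescence of bound FAM aptamer so fluorescent compounds give negative values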
DSG3 Ab inh – inhibitors of pemphigus antibody binding to DSG3, primary screen, biochemical, bead-based, flow cytometry, scFv-GFP | Desmoglein-3 (Homo sapiens), P32926 | DSG3-coupled beads, scFv-anti-DSG3-GFP binding; active compounds read low | binding (percent of control), % at 10 µM | 310,000 compounds, 0.48% hits;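 active means binding more than 3 SD below its plate's average and above zero; inconclusive means below that plate limit but binding exactly zero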;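 further: hits lower antibody fragment binding to DSG3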
VLA-4 inh – inhibition in human VLA-4 binding assay, primary screen, VLA-4 allosteric modulator project, MLPCN library, flow cytometry, VLA-4 expressing cells; ligand binding flow cytometry; inhibition, % (about 7 µM as worked out from the volumes in the protocol); 330,000 compounds, 0.2% hits; AID 2557, 2010; in the data active means inhibition above about 50%
Target sequence (P13612 whole entry, looked up): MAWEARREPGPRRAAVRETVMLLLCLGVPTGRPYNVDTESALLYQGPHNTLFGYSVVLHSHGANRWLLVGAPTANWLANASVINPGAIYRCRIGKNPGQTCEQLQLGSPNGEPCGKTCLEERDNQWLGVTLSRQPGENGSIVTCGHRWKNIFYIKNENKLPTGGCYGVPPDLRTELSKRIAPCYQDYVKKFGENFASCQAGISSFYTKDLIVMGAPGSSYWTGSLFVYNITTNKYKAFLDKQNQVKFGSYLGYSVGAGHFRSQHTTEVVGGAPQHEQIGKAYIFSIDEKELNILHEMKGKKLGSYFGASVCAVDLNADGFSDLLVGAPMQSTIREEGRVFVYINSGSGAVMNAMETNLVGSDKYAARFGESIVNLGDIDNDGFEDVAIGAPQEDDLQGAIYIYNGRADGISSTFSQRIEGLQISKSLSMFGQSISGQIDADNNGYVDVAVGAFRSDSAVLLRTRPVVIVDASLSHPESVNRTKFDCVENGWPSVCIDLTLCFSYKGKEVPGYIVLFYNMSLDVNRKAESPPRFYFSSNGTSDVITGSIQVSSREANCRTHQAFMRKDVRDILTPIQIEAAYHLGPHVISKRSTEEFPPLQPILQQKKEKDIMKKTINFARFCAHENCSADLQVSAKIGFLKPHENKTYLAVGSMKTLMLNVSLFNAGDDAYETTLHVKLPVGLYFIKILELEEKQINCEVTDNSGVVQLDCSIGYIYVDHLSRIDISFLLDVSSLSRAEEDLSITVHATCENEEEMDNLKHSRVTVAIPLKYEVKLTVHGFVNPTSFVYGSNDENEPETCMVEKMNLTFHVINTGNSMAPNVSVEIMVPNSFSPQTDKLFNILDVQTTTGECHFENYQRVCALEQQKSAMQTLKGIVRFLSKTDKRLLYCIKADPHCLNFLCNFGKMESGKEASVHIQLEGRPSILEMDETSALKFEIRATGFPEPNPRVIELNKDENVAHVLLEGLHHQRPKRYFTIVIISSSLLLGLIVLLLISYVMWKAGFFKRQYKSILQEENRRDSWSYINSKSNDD
Active calls of the source: *; i = inactive; ? = inconclusive; / = no result given.

SMILES	PREPL inhibitor	GASC-1 inh	GRK2 aptamer HTS	DSG3 Ab inh	VLA-4 inh
COc1ccc(NCC(=O)N/N=C2\CCc3ccccc32)cc1	20	2	2	106*	4
Cc1ccc(S(=O)(=O)NCc2ccc3c(c2)cc(C)n3C)cc1	-1	-8	21	71*	12
Cc1ccc(/C=C/C(=O)Nc2nnc(SCc3ccc(C#N)cc3)s2)o1	12	0	100*	104	-10
Cc1cccc(C)c1NC(=O)c1ccc(OCc2c(C)noc2C)cc1	5	-7	1	?	21
Cc1ccc2[nH]cc(CCNC(=O)/C=C/c3ccco3)c2c1	17	-22	9	110	-9
COc1ccc(Nc2nc3c(C)cccn3c(=O)c2C=NCc2ccccc2)cc1	11	-3	4	70*	20
CN1CCN(C(c2ccc(Br)cc2)c2cc(Cl)c3cccnc3c2O)CC1 (stereo not drawn)	-2	-8	0	106	12
COc1ccc2c(CC(=O)OCC(=O)Nc3ccc(C)cc3)coc2c1	-7	-3	44*	97	37
CCOC(=O)CN(C(=O)CNC(=O)c1ccco1)C(C(=O)NC1CCCC1)c1ccccc1OCC (stereo not drawn)	29	-3	2	102	1
CC[C@]12c3[nH]c4ccccc4c3CCN1C(=O)C(CC(=O)NCCCOC)C[C@@H]2C(=O)N1CCN(C(=O)C2CC2)CC1 (stereo partly drawn)	19	53*	9	110	20
CC(=O)Oc1oc(-c2ccccc2)nc1C=Nc1ccc(N(C)C)cc1	3	13	0	107	4
CCOC(=O)c1c(NC(=O)C2C3C=CC(C3)C2(C)C(=O)O)sc2c1CCCC2 (stereo not drawn)	11	0	64*	81	5
CCOc1ccc(N2C(=O)C(c3ccccc3)=C(c3nc4ccccc4s3)C2NC(C)=O)cc1 (stereo not drawn)	0	-10	2	110	i
C#CCOCCOCCOCCNc1nc(N2CCN(C(=O)[C@H](CCCCN)n3cc(C(N)CO)nn3)CC2)nc(N2CCN(C(=O)[C@H](CCC(=O)O)n3cc(C(N)[C@H](C)CC)nn3)CC2)n1 (stereo partly drawn)	-2	5	3	/	18
Cc1c(Cl)cccc1NC(=S)N1CCN(c2ccc([N+](=O)[O-])cn2)CC1	-5	-2	0	90*	3
CCNC(=O)CP(=O)(c1ccccc1)c1ccccc1	-5	17	0	73*	-7
Cc1nnc(NC(=O)c2cc(-c3ccco3)nc3ccccc23)s1	6	?	91*	103	-9
Cc1ccc(C)n1-c1cccc(C(=O)O)c1	5	0	96*	/	-9
Nc1c(-c2cccc([N+](=O)[O-])c2)nc2ccccn12	8	-8	2	119	4
Cc1nc2c(cc1C(=O)N/N=C/c1ccc([N+](=O)[O-])cc1)c(=O)n(C)c(=O)n2C	5	-1	0	-7.8*	-6
COc1cc(OC)cc(C(=O)N[C@H](C(=O)NC2=NCCS2)C(C)C)c1	0	-5	1	99	9
O=C1C2CC=CCC2C(=O)N1c1ccc(NCCc2ccc(O)cc2)c([N+](=O)[O-])c1 (stereo not drawn)	10	18	0	83	17
Cc1ccc(NC(=O)CCc2ccccc2)cc1C	/	/	/	95	/
C/C(=N/NC(=O)c1cc(-c2cccc([N+](=O)[O-])c2)n[nH]1)c1cccc(O)c1	8	0	0	75*	24
COc1cc(/C=C(\C#N)C(=O)Nc2ccc(C(=O)O)cc2)ccc1OC(=O)c1cccc(F)c1	38	-12	42*	97	-3
SMILES	PREPL inhibitor	GASC-1 inh	GRK2 aptamer HTS	DSG3 Ab inh	VLA-4 inh
O=[N+]([O-])c1cc(-c2cnc3ccccc3n2)ccc1Oc1ccc(F)cc1	-4	62*	0	/	15
COc1cccc(C2(O)C(=O)Nc3ccccc32)c1 (stereo not drawn)	16	11	0	102	16
O=C(/C=C/Nc1ccc(Oc2ccccc2)cc1)c1ccco1	22	55	0	14*	-2
CN(CC(=O)Nc1cccc(F)c1)C(=O)CC1CCCCC1	8	5	0	98	-4
CC(=O)Nc1cc(OC(C)=O)c2nonc2c1OC(C)=O	56*	17	5	108	-4
Cc1nc(C(=O)N(C)C)nn1-c1ccc([N+](=O)[O-])cc1	0	-2	0	99	3
S=c1[nH]c(-c2ccccc2)cn1/N=C/c1cccnc1	1	2	2	80*	11
C#CCOCCOCCOCCNc1nc(N2CCN(C(=O)CCCCCCCCCCNC(=O)[C@H]([C@@H](C)CC)n3cc(CCCCN=C(N)N)nn3)CC2)nc(N2CCN(C(=O)CCCCCCCCCCNC(=O)[C@H](CCCCN)n3cc(C[C@@H](C)CC)nn3)CC2)n1	57*	39	0	/	9
Cc1cccc(N2CCN(C(=O)c3ccc(-n4cncn4)c([N+](=O)[O-])c3)CC2)c1C	17	-1	2	105	-4
N#Cc1c(NC(=S)NC(=O)c2ccccc2)sc2c1CCN(CCc1ccccc1)C2	65*	3	0	/	-205
CCOc1ccccc1CN1CCNC(=O)C1CC(=O)NCCCn1cccn1 (stereo not drawn)	13	-17	1	103	11
CN1CCN(c2nc3ccccn3c(=O)c2/C=C(\C#N)S(=O)(=O)c2ccc(Cl)cc2)CC1	-6	90*	0	110	-2
CC1(C)Cc2c(cnn2-c2ccccc2)C(NC(=O)CCCn2cncn2)C1 (stereo not drawn)	/	4	0	121	-3
CC(C)(C)NCC(O)c1cc(O)cc(O)c1 (stereo not drawn)	-10	-13	/	45*	-3
O=[N+]([O-])c1cncc([N+](=O)[O-])c1Nc1cccc(O)c1	-7	-9	1	94	1
Cc1ccsc1C(=O)Nc1cc(Cl)ccc1-n1cncn1	/	/	/	103	/
O=[N+]([O-])c1ccc2cn[nH]c2c1	0	21	1	43*	29
O=C(CC1S/C(=N\S(=O)(=O)c2ccc(F)cc2)N(c2ccccc2)C1=O)Nc1ccccc1 (stereo not drawn)	-9	-8	2	79*	8
C/C=C/C(=O)N1CC2(CC(c3cccc(NC(=O)CC)c3)=NO2)C[C@H]1C(N)=O (stereo partly drawn)	-1	-6	12	101	-15
CCC(/C=C1\Sc2ccc(OC)cc2N1CCO)=C\c1sc2ccc(OC)cc2[n+]1CCO	-137	-1	100*	-40*	i
Cc1cccc(OCC(=O)Oc2ccc(Cl)cc2)c1	2	0	2	/	2
C/C(=N\NC(=O)c1cc(O)cc(O)c1)c1ccc(NC(=O)Cc2ccccc2)cc1	12	0	52*	/	0
CCN(C(=O)c1cn(CC)c(=O)c2cc(OC)c(OC)cc12)c1ccccc1C	-5	2	0	104	14
Cc1cc(N=Nc2ccc(C)c(N=Nc3cc(C)c(N)cc3N)c2)c(N)cc1N	70*	-1	0	72	2
CC(C)CN1CCN(Cc2nc(C(C)C)cs2)CC1CCO (stereo not drawn)	5	3	2	-8.8*	9
COc1cc(OC)cc(C(=O)Nc2cc(-c3cn4cccnc4n3)ccc2C)c1	-1	-1	1	-11*	-3
